# Data as given in PubChem BioAssay AID652054 (National Center for Advancing Translational Sciences (NCATS), 2013).
# The whole screen tested about 360,000 compounds, of which about 9,100 (2.5%) were called active. About 4% were inconclusive and are not listed. What follows is part of a selection rich in actives, with near analogues and random picks from the rest. A number with no mark means an inactive call. Cut-off read from the data, not from the text of the source: active = max response below about -50%; inconclusive = no clear call, values can overlap the other calls; inactive = above that.
# Target: D(3) dopamine receptor (Homo sapiens) (UniProt P35462)
# Experiment: qHTS of D3 Dopamine Receptor Antagonist: qHTS
# Conditions: D3R cells, DiscoveRx beta-arrestin luminescence, antagonist mode; hits give low values
# Description: D3 DARs represent a very important target for the treatment of several neuropsychiatric disorders. Indeed, one of the most promising therapeutic applications for the D3 DAR is in the area of addiction and related disorders. […] These findings have been observed with a number of addictive substances including cocaine, amphetamine, nicotine, and alcohol. […] Antagonism of the D3 DAR may also be therapeutic in the treatment of schizophrenia or psychosis. […] Since the D3 DAR is expressed in areas of the CNS associated with the control of mood and emotion, it has been hypothesized that selective antagonism of the D3 DAR may be effective in treating psychosis without inducing the motor side effects typically seen with D2 DAR antagonists.
# This part of the project aims to discover novel antagonist.
# NIH Chemical Genomics Center [NCGC]
# NIH Molecular Libraries Probe Centers Network [MLPCN]
# Assay Submitter (PI): David Sibley, NINDS
# Freshly passaged cells are plated in 1536 well white, solid bottom plates at a density of 1500 cells/well in 3microl of complete media. After an overnight incubation at 37 degrees C in 5% CO2, cells are loaded with 23nl of test compound from the compound library (as well as dopamine controls) using a 1536 pintool and incubated at 37 degrees C for 90 minutes. Two microliters of DiscoveRx reagent is then added to all cells, and they are incubated for an additional 30 - 60 minutes at room temperature. Following incubation, luminescence is measured on a ViewLux CCD-based luminometer reader using a 20 sec exposure time.
# % is set by controls: 0 for no effect and ±100 for the full control effect.
# D(3) dopamine receptor (Homo sapiens), sequence (P35462 whole entry, looked up): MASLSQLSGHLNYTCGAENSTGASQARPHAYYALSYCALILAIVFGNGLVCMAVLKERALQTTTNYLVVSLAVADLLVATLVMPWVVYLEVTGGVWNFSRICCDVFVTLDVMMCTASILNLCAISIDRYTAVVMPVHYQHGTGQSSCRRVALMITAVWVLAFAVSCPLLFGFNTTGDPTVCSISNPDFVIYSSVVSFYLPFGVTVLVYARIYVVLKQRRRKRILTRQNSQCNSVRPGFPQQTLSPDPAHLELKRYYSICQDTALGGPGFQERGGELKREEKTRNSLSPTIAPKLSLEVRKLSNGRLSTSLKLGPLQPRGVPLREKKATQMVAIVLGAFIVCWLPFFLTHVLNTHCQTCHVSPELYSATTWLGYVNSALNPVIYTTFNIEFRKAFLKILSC
row,Structure (SMILES),"max response, negative = inhibition"
1,CCOC(=O)N1CCN(Cc2nc(Cc3cccc(C(F)(F)F)c3)no2)CC1,-50.2% (active)
2,COc1cccc(CN2CCN(Cc3ccc4cccc(F)c4n3)CC2CCO)c1 (centres undefined),-65.2% (active)
3,CC1(C(=O)NS(=O)(=O)c2cccs2)CCN1C(=O)Cc1ccc(-c2ccccc2)cc1 (centres undefined),15.7%
4,CCOc1ccc(NS(=O)(=O)c2ccc(C(=O)NCC3CCCO3)cc2)cc1 (centres undefined),-69.2% (active)
5,Cc1cc(=O)oc(C)c1C(=O)NCc1ccc(F)cc1,-14.8%
6,CC(NC(=O)c1cccc(S(=O)(=O)N2CCc3ccccc3C2)c1)c1ccco1 (centres undefined),4.52%
7,O=C(CCS(=O)(=O)c1cccc2nsnc12)N1CCN(c2ccccc2F)CC1,1.65%
8,CCOc1ccc(CN2CCN(CCCc3ccccc3)C(CCO)C2)cc1 (centres undefined),-25.6%
9,Cc1cccc(C(=O)C(O)(c2ccccc2)C2CCCCC2=O)c1 (centres undefined),6.43%
10,COc1cc(OC)cc(C2=Cc3ccccc3C(CC(=O)c3ccco3)N2c2ccc(-c3cnc(OC)nc3)cc2)c1 (centres undefined),41.4%
11,COC(=O)[C@@]12C[C@@H](CC(=O)NCCCCc3ccccc3)C(=O)N(Cc3ccccc3)C1=CCC(C)(C)C2,-9.89%
12,CCOC(=O)[C@]12CCC=C1N(Cc1ccccc1)C(=O)[C@H](CC(=O)N1CCCC1)C2,-17.7%
13,CCCOc1ccc(Cn2c(O)cc(=O)[nH]c2=O)cc1,-8.86%
14,O=C(CN1CCCCC1)Nc1ccccc1C(=O)NC1CC1,18.3%
15,COc1cnc(-c2ccccn2)nc1Oc1ccc(C(C)(C)C)cc1,-52.8% (active)
16,CC(=O)N(C1=C(Cl)C(=O)c2ccccc2C1=O)c1ccc(C(=O)O)cc1,-17.6%
17,Cc1ccccc1-c1nc(NC(C)C)nc2cc(-c3ccccc3)sc12,21.7%
18,CSc1nnc(NC(=O)c2nc(S(=O)(=O)Cc3ccc(C)cc3)ncc2Cl)s1,-83.3% (active)
19,O=C(COC(=O)c1ccc(F)cc1)NCC1COc2ccccc2O1 (centres undefined),-19.4%
20,C[C@H]1NS(=O)(=O)c2cc(Cl)ccc2O[C@@H]1c1ccccc1,-18.7%
21,CCOc1cc(/C=N/NC(=O)c2c(C)nc3ccc(Cl)cn23)ccc1O,-5.49%
22,CN1CCN(CCNC(=O)Nc2ccc([N+](=O)[O-])cc2)CC1,-6.94%

row,Structure (SMILES),"max response, negative = inhibition"
1,CC(C(=O)O)n1cnc2sc3c(c2c1=O)CCCC3 (centres undefined),20%
2,O=C(CCn1c(=O)[nH]c2ccccc2c1=O)NCCCN1CCN(c2cccc(Cl)c2)CC1,-71.4% (active)
3,COc1ccc(NC(=O)Nc2cccc3cccnc23)cc1,-66.6% (active)
4,O=C(O)c1cccc(NC(=O)c2cc(-c3cccc(Cl)c3)nc3ccccc23)c1,14.5%
5,CN(C)CCOC1c2ccccc2-c2ccccc21,-17.2%
6,C=CCc1cc(C)ccc1OCCCn1ccnc1,-3.51%
7,Cc1ccc(-n2c(O)c(C=Nc3ccc(S(=O)(=O)Nc4ncccn4)cc3)c3ccccc3c2=O)cc1C,1.71%
8,Cc1c(C(=O)NCC(c2ccco2)N2CCCC2)oc2ccc(Cl)cc12 (centres undefined),-65.1% (active)
9,COc1ccccc1NC(=O)CN1CCN(S(=O)(=O)c2ccc(Br)cc2)CC1,-9.35%
10,COC(=O)C1=C(C)NC2=C(C(=O)c3ccccc32)C1c1ccc(-c2ccc(C(=O)O)cc2)o1 (centres undefined),-75.7% (active)
11,O=C(NCCOc1ccccc1)N1[C@H]2CC[C@@H]1C=C(c1ccc(F)cc1OCc1ccccc1)C2,56.5%
12,C[C@H]1CN([C@@H](C)CO)S(=O)(=O)c2ccc(Br)cc2O[C@H]1CN(C)C(=O)c1cnccn1,-8.27%
13,Cc1c(NC(=O)c2coc(=O)c(Br)c2)c(=O)n(-c2ccccc2)n1C,-83.3% (active)
14,COCOCCn1cc(CN2CCS(=O)(=O)N(Cc3ccc(-c4ccc(OC)cc4)cc3)C(CC(C)C)C2=O)nn1 (centres undefined),10.8%
15,O=S1(=O)CC(N2CCN(c3ccccn3)CC2)CN1Cc1ccc(F)cc1 (centres undefined),7.7%
16,O=C(CN1CCCCCC1)Nc1ccc(Br)cc1Br,-12.8%
17,O=C(NC1CCCCC1)C(c1cc2ccccc2o1)n1c(=O)c(-c2ccco2)nc2ccccc21 (centres undefined),-5.65%
18,Cc1cccc(NC(=O)c2nc(S(=O)(=O)Cc3ccccc3)ncc2Cl)c1,-1.08%
19,c1ccc(-n2nnnc2NC2CCCCCC2)cc1,-9.29%
20,Cc1cccc(C(=O)OCC(=O)Nc2sccc2C(N)=O)c1C,12.4%
21,O=C(Cn1cnc2c(nnn2-c2ccccc2)c1=O)N1CCC(Cc2ccccc2)CC1,-67.4% (active)
22,COc1ccc(-c2cc(C(=O)NCCCN3CCOCC3)no2)cc1,1.86%
